In all, about 320,000 compounds went through this assay and about 2,100 (0.66%) were called active. Another 53% or so got no clear call; they are omitted. Calls come from the whole dose curve; as a rule, active = well fitted inhibition curve with a large enough effect in the signal ratio, with a control signal flat (not every such curve was filed as active); inconclusive = small, poorly fitted or top-dose-only effect, or effect the other way, or a change in a side signal; inactive = flat fitted curve, though single readings scatter; the % refers to the signal ratio. For the sample, actives were picked, then their nearest neighbours and some compounds at random.
experiment: qHTS Assay for Lipid Storage Modulators in Drosophila S3 Cells; conditions: BODIPY lipid droplet fluorescence, 18-24 h, cells fed with added oleic acid; cell number change: measured here: cell count max response; series mostly up to 46.1 µM; lipid storage change, negative = inhibition: at the top concentration;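 for cell number change: cells counted by Cell Tracker Red CMTPX staining in the red channel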; for lipid storage change, negative = inhibition: % is set by controls: 0 for no effect and ±100 for the full control effect
Summary of the method: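 Drosophila S3 cells loaded with oleic acid (400 uM, as added) and compounds at several concentrations; lipid droplets imaged by 488-nm laser-scanning cytometry, 500–530 nm intensity and object ratio to cell channel. Percent activity normalized to 20 uM Triacsin C.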
Potency is the fitted concentration of half-maximal effect.

Row | SMILES | Potency | lipid storage change, negative = inhibition | cell number change [%] | outcome
1 | Cc1ccc(OCc2nnc(NC(=O)OCC(C)C)s2)cc1 | 18.4 µM (active) | – | 0.0966 | –
2 | COCCn1nnnc1C(c1ccccc1OC)N1CCN(c2ccccc2)CC1 (centres undefined) | – | 19% (inactive) | 8.57 | –
3 | CCS(=O)(=O)Nc1cccc(-c2ccc3nnc(C)n3n2)c1 | – | 0.724% (inactive) | -5.54 | –
4 | O=C(c1ccncc1)N1CCN(C(=O)c2cccc3ccccc23)CC1 | – | 13.3% (inactive) | 6.28 | –
5 | CC(C)c1nc(SCC(=O)N2CCOCC2)c2c(=O)n(C)c(=O)n(C)c2n1 | – | 8.15% [at 9.22 µM] (inactive) | 5.66 | –
6 | O=C1/C(=C/c2ccccc2)SC(=S)N1C1CCS(=O)(=O)C1 (centres undefined) | – | – | 7.35 | inactive
7 | Cc1ccc(S(=O)(=O)N(C)/N=C/c2ccc(N(C)C)cc2)cc1 | – | 7.16% (inactive) | 12.7 | –
8 | CC(/C=C/c1ccccc1)=N/NC(=O)c1cnccn1 | – | 8.89% (inactive) | 9.37 | –
9 | C=C(C)C(=O)N1CC2(CC(c3cccc(NC(=O)CC(c4ccccc4)c4ccccc4)c3)=NO2)C[C@H]1C(N)=O (some centres undefined) | – | 7.73% (inactive) | -5.55 | –
10 | CCOC(=O)C(=NC(C)CC)NNc1cccc(C(F)(F)F)c1 (centres undefined) | – | -2.64% (inactive) | 0.302 | –
11 | CCc1cccc(NC(=S)N(CCN(C)C)C(C)c2ccncc2)c1 (centres undefined) | – | 15% (inactive) | -2.18 | –
12 | O=C(CCC(=O)N(CC(=O)NC1CCCC1)Cc1ccccc1)Nc1nccs1 | 3.66 µM (active) | – | 6.76 | –
13 | S=c1nc(C2CC2)n(-c2ccccc2)[nH]1 | – | -13.7% (inactive) | 6.79 | –
14 | CC1=C(C)CC(C(=O)NCCc2ccccc2)C(C(=O)O)C1 (centres undefined) | 6.51 µM (active) | – | – | –
15 | COc1ccc(CNC(=O)c2cc(C3CC3)nc3c2cnn3C(C)C)cc1OC | 11.6 µM (active) | – | 1.25 | –
16 | CCS(=O)(=O)N1Cc2ccccc2CC1C(=O)NC(C)C12CC3CC(CC(C3)C1)C2 (centres undefined) | 23.1 µM (active) | – | -29.2 | –

Row | SMILES | Potency | lipid storage change, negative = inhibition | cell number change [%] | outcome
17 | COc1ccc(CCN(Cc2cc3ccc(C)cc3[nH]c2=O)C(C)=O)cc1OC | – | – | – | inactive
18 | OC1(c2ccccc2)CCN(Cc2ccccc2)C2CCCCC21 (centres undefined) | – | -16.4% (inactive) | -0.282 | –
19 | O=C(CN(C(=O)c1csnn1)c1cccc(F)c1)NCc1ccc2c(c1)OCO2 | – | 4.68% (inactive) | 8.12 | –
20 | O=C(OC(C(=O)Nc1ccc(Cl)cc1C(F)(F)F)c1ccccc1)C1=COCCO1 (centres undefined) | – | 6% (inactive) | -1.65 | –
21 | Cc1ccc(NC(=O)CN2C(=O)NC(Cc3ccccc3)C2=O)cc1 (centres undefined) | – | 14.8% (inactive) | 2.72 | –
22 | CC[n+]1c(C)n(-c2ccccc2)c2ccc(C(=O)OC)cc21 | – | 0.792% (inactive) | 6.2 | –
23 | COc1ccc(N2CCN(C(=O)c3ccc4ccccc4n3)CC2)cc1 | – | 9.19% (inactive) | -2.64 | –
24 | COc1ccc(CCNc2c(C=O)c(=O)[nH]c3ccccc23)cc1OC | – | – | – | inactive
25 | CCc1ccc(OCC(=O)Nc2ccc3c(c2)COC3=O)cc1 | – | 16% (inactive) | 8.42 | –
26 | CCOC(=O)C1CCCCN1Cc1cccc(Oc2ccccc2)c1 (centres undefined) | – | -11.2% (inactive) | -1.04 | –
27 | CCOC(=O)N1CCN(C(=O)CCCCCn2c(=S)[nH]c3ccsc3c2=O)CC1 | – | 14.1% (inactive) | 6.09 | –
28 | CC1=CC(C)C2C(=O)N(O)C(=O)C2C1 (centres undefined) | 20.6 µM (active) | – | -17.9 | –
29 | CCSc1ccc(-c2ccco2)nn1 | – | 0.907% (inactive) | 13.6 | –
30 | C#CCOCCOCCOCCNc1nc(N2CCN(C(=O)[C@H](CCC(=O)O)n3cc(C(N)[C@H](C)CC)nn3)CC2)nc(N2CCN(C(=O)[C@H](CCC(=O)O)n3cc(C(N)[C@H](C)CC)nn3)CC2)n1 (some centres undefined) | – | -5.28% (inactive) | -3.88 | –
31 | O=[N+]([O-])c1cc(C(F)(F)F)ccc1NCCCCNS(=O)(=O)c1ccc(Cl)cc1 | 25.9 µM (active) | – | -16.8 | –

Source: PubChem BioAssay AID2685 (National Center for Advancing Translational Sciences (NCATS), 2010)
